The whole screen tested about 290,000 compounds, of which about 1,800 (0.62%) were called active. Many of the other results were omitted from the sample, so actives are more common in it than they were. Unmarked numbers belong to inactive results. No stated cut-off is given here; in the data, active means inhibition above about 50%; inactive means the rest.
Experiment: inhibition of NOD2-driven NF-kB reporter – cell-based, luminescence, uHTS, HEK293 (AID 1566)
Details: HEK293 NOD2/NF-kB luciferase reporter, at 4 µM, hits give high values
Cc1ccc(C(=O)Nc2cccc(C(F)(F)F)c2)cc1Nc1ccccn1 gave an inhibition of -0.8%. Work on COc1ccccc1/C=C/C(=O)c1ccccc1 yielded an inhibition of -52.6%. COC(=O)c1ccc(C(=O)NC(=S)Nc2nc3c(s2)CCCC3)cc1 showed an inhibition of 5.1%. With O=C(Nc1ccncc1)c1c(F)c(F)c(F)c(F)c1F the inhibition was 8.8%. O=C(Nc1nc2c(F)cc(F)cc2s1)c1ccccn1 gave an inhibition of 38.3%. Nc1ccc2c(c1)N=[N+]([O-])c1cc(N)ccc1C2 gave an inhibition of 4.2%. Work on Cc1ccc(C(=O)NS(=O)(=O)c2ccc(C)cc2)cc1 yielded an inhibition of -1.5%. CCOc1ncccc1C(=O)N1CCN(C(c2ccccc2)c2ccccc2)CC1 showed an inhibition of 43.5%. Work on CC(=O)Nc1ccc(/C(C)=N/NC(=O)c2ccc(CN3CCOCC3)cc2)cc1 yielded an inhibition of 6.9%. For Fc1ccc2[nH]c3c(N4CCN(Cc5ccc6c(c5)OCO6)CC4)ncnc3c2c1, the inhibition was 55.3% (active). For O=C(c1ccc(S(=O)(=O)Cc2ccccc2F)c([N+](=O)[O-])c1)N1CCCCCC1, the inhibition was 22.6%. Molecule CCOc1ccc(-c2nc(CSCC(=O)NCc3ccco3)c(C)o2)cc1 has an inhibition of 9.4%. Molecule Cn1nccc1C(=O)NC1CCCc2c1cnn2-c1cc(F)cc(F)c1 (stereo not drawn) has an inhibition of 30.4%. CC(=O)CSc1ncnc2sc3c(c12)CCC3 showed an inhibition of 12.6%. Work on CC(CC(=O)Nc1nncs1)c1ccccc1 (stereo not drawn) yielded an inhibition of 20.2%. Molecule Cc1cnc(C(=O)Nc2ccc(N3CCOCC3)cc2)cn1 has an inhibition of -3.6%. Molecule O=C(O)c1cccc(CN2C(=O)S/C(=C/c3ccccc3[N+](=O)[O-])C2=O)c1 has an inhibition of 19.8%. Cn1nc(C(=O)N2CCC(C(N)=O)CC2)c2c1-c1ccccc1SC2 gave an inhibition of 12.9%. Molecule COc1ccc(-c2nsc3c(N4CCCC4)ncnc23)cc1 has an inhibition of -61.9%. O=S(=O)(c1ccccc1)N1CCC(O)(CSc2ccccc2)CC1 showed an inhibition of 28.2%. For O=c1oc2ccccc2cc1-c1cn(-c2ccccc2)c(=S)[nH]1, the inhibition was 80.6% (active). In the case of COC(=O)c1cccc(Cn2c(Cl)c(/C=N/Nc3ccccc3C)sc2=O)c1, the inhibition is reported as 10.1%. In the case of COc1ccc(N=Cc2cc(Cc3ccccc3Cl)cc([N+](=O)[O-])c2O)cc1OC, the inhibition is reported as -10.2%. For COc1ccc(/C=N/NC(=O)CC#N)cc1Oc1nc(Cl)ncc1F, the inhibition was -4%. With C/C(CC(=O)Nc1ccc(Cl)c(Cl)c1)=N\NC(N)=S the inhibition was -15.1%. COc1cccc(C2CNC3(CCCC(C)C3)c3[nH]c4ccccc4c32)c1OC (stereo not drawn) showed an inhibition of -9%. For CCN(CC)c1nc(Nc2ccc([N+](=O)[O-])cc2)nc(N(CC)CC)n1, the inhibition was 15.7%. Work on CCOC(=O)C1=C(c2ccccc2)O/C(=C(\C(=O)OC)C(F)(F)F)S1 yielded an inhibition of -23%.

Reference: PubChem BioAssay AID1566 (Sanford-Burnham Center for Chemical Genomics, 2009)
